Laboratory results from PubChem BioAssay (NCI).
Compounds without any hit were thinned out: in the full panel of roughly 83,000, 20% have a hit.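 Single-dose data. Exposure time 48 hours. Values below 10 considered active.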 Unmarked numbers belong to inactive results. The source made the active and inactive calls.

How the values were obtained:
Assay in all cases: NCI-60 one-dose screen, 48 h (100 = growth as untreated, 0 = no growth, -100 = all killed)
Conditions in all cases: 10 µM unless noted
SR leukemia = system: SR leukemia
RPMI-8226 leukemia = system: RPMI-8226 leukemia
OVCAR-8 ovarian = system: OVCAR-8 ovarian
OVCAR-5 ovarian = system: OVCAR-5 ovarian
OVCAR-4 ovarian = system: OVCAR-4 ovarian
SK-OV-3 ovarian = system: SK-OV-3 ovarian
IGROV1 ovarian = system: IGROV1 ovarian
OVCAR-3 ovarian = system: OVCAR-3 ovarian
HS 578T breast = system: HS 578T breast
NCI/ADR-RES ovarian = system: NCI/ADR-RES ovarian

Row | SMILES | growth (SR leukemia) | growth (RPMI-8226 leukemia) | growth (OVCAR-8 ovarian) | growth (OVCAR-5 ovarian) | growth (OVCAR-4 ovarian) | growth (SK-OV-3 ovarian) | growth (IGROV1 ovarian) | growth (OVCAR-3 ovarian) | growth (HS 578T breast) | growth (NCI/ADR-RES ovarian)
1 | O=C(OCc1ccc2c(Cl)cc(Cl)c(O)c2n1)n1cncn1 | 23.1% | 32.9% | 20.7% | 81.8% | 25.1% | 39% | 32.9% | 30.7% | 67.4% | 
2 | CCc1nc2c(=O)[nH]cnc2o1 | 92.8% | 109% | 111% | 107% | 96.2% | 110% | 111% | 111% | 102% | 
3 | O=Nc1c(-c2c(O)[nH]c3ncccc23)[nH]c2ccccc12 | 32.8% | 69.5% | 79.6% | 67.7% | 66.7% | 6.5% (active) | -25.3% (active) | 69.3% | -9.72% (active) | 
4 | C1=CN2CC(c3ccccc3)=NNC2c2ccccc21 (stereo not given) | 97% | 69.8% | 92% | 106% | 83% | 92.2% | 22.8% | 81.5% | 86.7% | 
5 | Oc1c(Cl)cc(Cl)c2ccc(Cn3cc(-c4cc(F)cc(F)c4)nn3)nc12 | -22.2% (active) | 5.12% (active) | 69.6% | 91% | 56% | 108% | 85.8% | 2.47% (active) | 88.5% | 
6 | COc1cc(CNC(=O)/C=C/C=C/c2ccc3c(c2)OCO3)ccc1OCc1cn(-c2ccc(C)c(C)c2)nn1 | 81.5% | 86.3% | 71.3% | 104% | 46.7% | 86.5% | 76.1% | 82.8% | 91.4% | 
7 | CCN1CCN(Cc2cn(CC(=O)Nc3ccc4c(ccn4Cc4ccccc4)c3)nn2)CC1 | 63.5% | 85% | 99.7% | 113% | 97.4% | 92.7% | 105% | 102% | 100% | 108%
8 | CCN(CC)CCNC(=O)c1cn2ncnc(Oc3ccc(NC(=O)Nc4ccc(Cl)c(C(F)(F)F)c4)c(F)c3)c2c1C | -32.3% (active) | -16.6% (active) | 45.4% | 54.6% | 6.15% (active) | 82% | -36.6% (active) | -3.03% (active) | -7.92% (active) | 56.8%
9 | CN1CCN(C(=O)OCc2ccc3c(Cl)cc(Cl)c(O)c3n2)CC1 | 14% | 42% | 45.1% | 106% | 46.8% | 88.7% | 56.6% | 50.9% | 80.2% | 
10 | COC(=O)[C@]1(C)CCC[C@]2(C)[C@H]3C[C@H]4C(C(C)C)=C[C@]3(CC[C@H]21)[C@H]1[C@@H]4[C@@H](OCCC#N)CC[C@@H]1OCCC#N | 2.88% (active) | -16.1% (active) | 51.5% | 92.8% | 30.7% | 75.8% | 41.5% | 22.7% | 59.4% | 
11 | CC1=Nc2cnc(Nc3ccc(OCCN4CCCC4)cc3)nc2Nc2ccccc21 | 58.1% | 78% | 80.6% | 74% | 62.9% | 43.8% | 23.1% | 76.4% | 41.5% | 
12 | O=C1Nc2ccccc2/C1=C\c1nc(-c2ccccc2)n2ccccc12 | 101% | 81.9% | 95.5% | 90.6% | 73.7% | 81% | 67% | 115% | 118% | 
13 | O=C1Nc2ccc(Br)cc2/C1=N/c1n[nH]c(=S)s1 | 83.5% | 103% | 95% | 110% | 108% | 93.2% | 105% | 104% | 93.9% | 95.7%
14 | CNc1nc(S(=O)c2ccc(C#N)cc2)nc2ccccc12 (stereo not given) | 29.4% | 61% | 87.8% | 81.2% | 68.6% | 98.6% | 86.3% | 53.4% | 79.9% | 97.8%
15 | CCCCCCCCCCCCCCCCCCOc1ccccc1CC(=O)OCC[N+]1(C)CCCC1 | 17.8% | 21.6% | 11.9% | 37.3% | 27.9% | 94.1% | -58% (active) | 22.3% | 30.3% | 82.3%
16 | Cc1cnc(C(=O)NNc2nc3sc4c(c3c(=O)n2C)C(C)CCC4)cn1 (stereo not given) | 12.2% | 9.06% (active) | 5.29% (active) | 2.46% (active) | -14.7% (active) | 11.9% | -18.6% (active) | -2.78% (active) | 34.2% | 1.29% (active)
17 | CCCCC[C@@H]1Cc2cc(O)c(C(=O)O)c3c2[C@H](C[C@]2(OC[C@@H](CC(=O)[C@@](C)(CC)C(=O)OC)[C@@H]2C)O3)O1 | 105% | 108% | 99.4% | 111% | 104% | 104% | 103% | 111% | 99.8% | 113%
18 | CC[C@@H](C(=O)[C@@H](C)[C@@H](O)[C@H](C)[C@@H]1O[C@@H]([C@@H](CC)C(=O)NCCc2ccc(F)cc2)CC[C@@H]1C)C1O[C@]2(C=CC(=O)[C@]3(CC[C@@](C)([C@H]4CC[C@](O)(CC)[C@H](C)O4)O3)O2)[C@H](C)C[C@@H]1C (stereo not given in full) | 41.9% | 7.59% (active) | 32.2% | 67.7% | -2.57% (active) | 44.7% | 26.3% | 10.5% | 48.1% | 29.6%
19 | O=S(=O)(Nc1ccccc1)c1ccc(C2CC3(Cl)C(Cl)=C(Cl)C2(Cl)C3(Cl)Cl)cc1 (stereo not given) | 18.8% | 13.8% | 55.6% | 60.1% | 44% | 76% | 54.8% | 26% | 54.8% | 24.1%
20 | O=C(CCCCCCN1CC(=O)N2[C@H](c3cc(Br)cs3)c3[nH]c4ccccc4c3C[C@H]2C1=O)NO | 17.2% | 11.8% | 28% | 38% | 63% | 61.9% | 40.7% | 38.4% | 44.8% | 78.9%
21 | Cc1ccc(-c2cc(-c3ccc(Cl)cc3)nc(NC(=O)c3cccnc3)n2)cc1 | 89.1% | 86.3% | 103% | 102% | 100% | 109% | 102% | 115% | 103% | 104%
22 | CN1C(=O)/C(=C/c2cn(-c3ccccc3)nc2-c2ccccc2)SC1=S | 109% | 108% | 105% | 106% | 106% | 109% | 107% | 121% | 100% | 98.1%
23 | CN([O-])c1nc(N(C)[O-])nc(N2CCOCC2)n1.CN([O-])c1nc(N(C)[OH2+])nc(N2CCOCC2)n1.[Fe+3] | 67.3% [100 µM] | 81% [100 µM] | 85.6% [100 µM] | 110% [100 µM] | 120% [100 µM] | 110% [100 µM] | 112% [100 µM] | 60% [100 µM] | 98.2% [100 µM] | 104% [100 µM]
24 | O=C1C(Cl)=C(Oc2ccccc2)C(=O)c2ccccc21 | 48.8% | 35.2% | 85% | 118% | 106% | 103% | 80.7% | 16% | 31.6% | 88.6%
25 | Oc1ccc(CN2CCC(N3CCCCC3)CC2)c2cccnc12 | 19.7% | 19.4% | 25% | 47.2% | 22.7% | 16% | 25.4% | 28.8% | 27.6% | 30.8%
26 | Oc1c(Cl)cc(Cl)cc1/C=N/Nc1nnc(N/N=C/c2cc(Cl)cc(Cl)c2O)c2ccccc12 | 3.92% (active) | 0.393% (active) | 17.4% | 40.4% | 8.13% (active) | 29.3% | 13.1% | 14.1% | 31.6% | 1.78% (active)
27 | NC(=O)c1c(NC(=O)c2ccccc2)sc2c1CCC(=O)C2 | 7.6% (active) | -10.3% (active) | 17.2% | 20.3% | -5.57% (active) | 50.9% | 27.1% | 7.93% (active) | 24.5% | 7.2% (active)
